Measured values as given in PubChem BioAssay (NCI).
This is part of a sample that, as a whole, favours compounds with a hit. Of some 83,000 tested, about 20% had one in any assay.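 Percent growth is the endpoint: 0 to 100 indicates growth inhibition (40 means 60% inhibition), 0 means no net growth, and negative values indicate cell death.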 Unmarked numbers belong to inactive results. The source made the active and inactive calls. The calls were made as follows: active = growth percent below 10; inactive = the rest.

Columns and labels:
Assay in all cases: NCI-60 one-dose screen, 48 h (100 = growth as untreated, 0 = no growth, -100 = all killed)
Settings in all cases: 10 µM unless noted
[1] = system: SK-MEL-2 melanoma
[2] = system: EKVX NSCLC
[3] = system: SN12C renal
[4] = system: UO-31 renal
[5] = system: TK-10 renal
[6] = system: ACHN renal
[7] = system: CAKI-1 renal
[8] = system: A498 renal
[9] = system: CCRF-CEM leukemia
[10] = system: MOLT-4 leukemia
[11] = system: SR leukemia
[12] = system: RPMI-8226 leukemia
[13] = system: OVCAR-8 ovarian
[14] = system: OVCAR-5 ovarian
[15] = system: OVCAR-4 ovarian
[16] = system: SK-OV-3 ovarian
[17] = system: IGROV1 ovarian
[18] = system: OVCAR-3 ovarian
[19] = system: HS 578T breast
[20] = system: NCI/ADR-RES ovarian

SMILES: Clc1nc(N2CCC[N+]3(CC2)CC[N+]2(CCCNCC2)CC3)nc(N2CCC[N+]3(CC2)CC[N+]2(CCCNCC2)CC3)n1 (stereo not drawn)
- growth [1]: 106%
- growth [2]: 108%
- growth [3]: 93.7%
- growth [4]: 97.9%
- growth [5]: 133%
- growth [6]: 115%
- growth [7]: 65.1%
- growth [8]: 114%
- growth [9]: 96.7%
- growth [10]: 92.3%
- growth [11]: 90.4%
- growth [12]: 99.8%
- growth [13]: 86%
- growth [14]: 113%
- growth [15]: 98.4%
- growth [16]: 76.2%
- growth [17]: 97.3%
- growth [18]: 92.2%
- growth [19]: 98.3%
- growth [20]: 92.6%

SMILES: CC(Cc1cccc2ccccc12)C(N)=O (stereo not drawn)
- growth [1]: 105%
- growth [2]: 104%
- growth [3]: 97.2%
- growth [4]: 87.3%
- growth [5]: 98.7%
- growth [6]: 103%
- growth [7]: 93.8%
- growth [8]: 100%
- growth [9]: 97.1%
- growth [10]: 99.8%
- growth [11]: 101%
- growth [12]: 102%
- growth [13]: 108%
- growth [14]: 94.9%
- growth [15]: 107%
- growth [16]: 102%
- growth [17]: 96.8%
- growth [18]: 113%
- growth [19]: 99.2%
- growth [20]: 110%

SMILES: CC(=O)Cc1nsc(NC(=O)c2cc(-c3cc(Cl)ccc3Cl)oc2C)n1
- growth [1]: 101%
- growth [2]: 98.4%
- growth [3]: 101%
- growth [4]: 107%
- growth [5]: 151%
- growth [6]: 106%
- growth [7]: 98.9%
- growth [8]: 105%
- growth [9]: 108%
- growth [10]: 101%
- growth [11]: 98.5%
- growth [12]: 100%
- growth [13]: 102%
- growth [14]: 111%
- growth [15]: 113%
- growth [16]: 104%
- growth [17]: 109%
- growth [18]: 110%
- growth [19]: 106%
- growth [20]: 108%

SMILES: O=c1oc2ccccc2cc1-c1nn(-c2ccccc2)cc1/C=N/Nc1nc(-c2ccccc2)c(N=Nc2ccccc2)s1
- growth [1]: 64.9%
- growth [2]: 82.3%
- growth [3]: 103%
- growth [4]: 73.4%
- growth [5]: 95.1%
- growth [6]: 92.9%
- growth [7]: 62.8%
- growth [8]: 70.2%
- growth [9]: 69.7%
- growth [10]: 53.5%
- growth [11]: 21.9%
- growth [12]: 63.1%
- growth [13]: 77.9%
- growth [14]: 102%
- growth [15]: 84.7%
- growth [16]: 82.8%
- growth [17]: 81.7%
- growth [18]: 57.1%
- growth [19]: 87.5%
- growth [20]: 63.7%

SMILES: CN(CCNc1ccc(C(=N)N)cc1)c1ccc(C(=N)N)cc1
- growth [1]: 90.4%
- growth [2]: 84.1%
- growth [3]: 39.3%
- growth [4]: 88.3%
- growth [5]: 94.1%
- growth [6]: 78.4%
- growth [7]: 62%
- growth [8]: 57.7%
- growth [9]: 7.18% (active)
- growth [10]: 87.6%
- growth [11]: 66.7%
- growth [12]: 72.2%
- growth [13]: 80.8%
- growth [14]: 92%
- growth [15]: 96.2%
- growth [16]: 119%
- growth [17]: 36.7%
- growth [18]: 91.4%
- growth [19]: 101%
- growth [20]: 97.1%

SMILES: CC(=O)OCC(=O)O[C@@H]1C[C@]2(C(C)C)O[C@@]1(C)[C@@H]1CC[C@@H](C)[C@H]1[C@@H]2OC(=O)/C=C/c1ccccc1
- growth [1]: 90.9%
- growth [2]: 68.9%
- growth [3]: 20.3%
- growth [4]: -83.3% (active)
- growth [5]: 81.1%
- growth [6]: -4.65% (active)
- growth [7]: -2.07% (active)
- growth [8]: -92.5% (active)
- growth [9]: 70.7%
- growth [10]: 74.5%
- growth [11]: 78.4%
- growth [12]: 73.7%
- growth [13]: 25%
- growth [14]: 99.8%
- growth [15]: 87.9%
- growth [16]: 87.7%
- growth [18]: 90.9%
- growth [19]: -18% (active)
- growth [20]: 21.7%

SMILES: Cc1nc2ccccc2c(/C=C/c2ccc(Br)cc2)c1C(=O)/C=C/c1ccccc1
- growth [1]: -4.28% (active)
- growth [2]: 26.1%
- growth [3]: 10.8%
- growth [4]: -74.2% (active)
- growth [5]: 21.2%
- growth [6]: 6.36% (active)
- growth [7]: 4.36% (active)
- growth [8]: 18%
- growth [9]: 6.02% (active)
- growth [10]: 7.65% (active)
- growth [11]: 13.6%
- growth [12]: -8.25% (active)
- growth [13]: 2.21% (active)
- growth [14]: -18% (active)
- growth [15]: 12.5%
- growth [16]: 49.4%
- growth [17]: -7.6% (active)
- growth [18]: -72.1% (active)
- growth [19]: 25.9%
- growth [20]: -2.99% (active)

SMILES: COc1ccccc1-c1nc2ccc3[nH]ncc3c2c2c1CCCC2
- growth [1]: 99%
- growth [2]: 44.3%
- growth [3]: 80.5%
- growth [4]: 36.3%
- growth [5]: 60.4%
- growth [6]: 58.2%
- growth [7]: 21.8%
- growth [8]: 6.87% (active)
- growth [9]: 66.6%
- growth [10]: 42.6%
- growth [11]: 29.1%
- growth [12]: 68.6%
- growth [13]: 81.2%
- growth [14]: 103%
- growth [15]: 85.6%
- growth [16]: 80.5%
- growth [17]: 58.9%
- growth [18]: 114%
- growth [19]: 44.8%
- growth [20]: 80.6%

SMILES: COc1cc(OCc2cccc(-c3ccccc3)c2C)cc(OC)c1CN1CCCCC1C(=O)NCCOCCOCCN (stereo not drawn)
- growth [1]: 98.4%
- growth [2]: 85.5%
- growth [3]: 87.6%
- growth [4]: 79.1%
- growth [5]: 125%
- growth [6]: 98.7%
- growth [7]: 92.4%
- growth [8]: 72.9%
- growth [9]: 1% (active)
- growth [10]: 38.4%
- growth [11]: -26% (active)
- growth [12]: 13.4%
- growth [13]: 82.8%
- growth [14]: 101%
- growth [15]: 53.3%
- growth [16]: 104%
- growth [17]: 70%
- growth [18]: 85%
- growth [19]: 84.5%
- growth [20]: 103%

SMILES: Cn1cc(-c2csc(-c3cn(CCO)c4ccc(F)cc34)n2)c2cccnc21
- growth [1]: 52.2%
- growth [2]: 57.4%
- growth [3]: 73.2%
- growth [4]: 70.7%
- growth [5]: 47.7%
- growth [6]: 69.5%
- growth [7]: 78.4%
- growth [8]: 45.3%
- growth [9]: 44.4%
- growth [10]: 46.7%
- growth [11]: 20.7%
- growth [12]: 62.6%
- growth [13]: 75.9%
- growth [14]: 65.6%
- growth [15]: 36%
- growth [16]: 73%
- growth [17]: 51.9%
- growth [18]: 49.7%
- growth [19]: 79.8%
- growth [20]: 45.5%

SMILES: O=C1/C(=C/c2cccc(Br)c2)COc2ccc(O)c(O)c21
- growth [1]: -14.8% (active)
- growth [2]: 41.9%
- growth [3]: -73.8% (active)
- growth [4]: -100% (active)
- growth [5]: 12%
- growth [6]: -92.8% (active)
- growth [7]: -54.4% (active)
- growth [8]: 112%
- growth [9]: 4.21% (active)
- growth [10]: 2.59% (active)
- growth [11]: 13.6%
- growth [12]: -12.7% (active)
- growth [13]: 3.75% (active)
- growth [14]: -31.5% (active)
- growth [15]: 0.231% (active)
- growth [16]: 62.9%
- growth [17]: -44.1% (active)
- growth [18]: -78% (active)
- growth [19]: 13.5%
- growth [20]: 7.25% (active)

SMILES: COc1ccc(/C(C)=C(\c2ccc(Cl)cc2)c2ccc(OCCCN(C)C)cc2)cc1
- growth [1]: 90.4%
- growth [2]: 88.6%
- growth [3]: 79.9%
- growth [4]: 64.5%
- growth [5]: 94.7%
- growth [6]: 91.9%
- growth [7]: 67.1%
- growth [8]: 93.4%
- growth [9]: 53.1%
- growth [10]: 55.8%
- growth [11]: 0.701% (active)
- growth [12]: 25.6%
- growth [13]: 85%
- growth [14]: 83.4%
- growth [15]: 90.4%
- growth [16]: 111%
- growth [17]: 81.3%
- growth [18]: 89%
- growth [19]: 71.5%
- growth [20]: 86.5%

SMILES: Cn1cc(-c2nc(-c3c[nH]c4c(Cl)nccc34)cs2)c2ccccc21
- growth [1]: 99.2%
- growth [2]: 86.7%
- growth [3]: 94.5%
- growth [4]: 94.6%
- growth [5]: 81.2%
- growth [6]: 107%
- growth [7]: 87%
- growth [8]: 77.8%
- growth [9]: 92.3%
- growth [10]: 83.9%
- growth [11]: 73.7%
- growth [12]: 87.2%
- growth [13]: 91.1%
- growth [14]: 120%
- growth [15]: 86.4%
- growth [16]: 108%
- growth [17]: 105%
- growth [18]: 107%
- growth [19]: 108%
- growth [20]: 98%

SMILES: Nc1ncnc2c1N=C(c1ccc([N+](=O)[O-])cc1)CC(c1ccc3c(c1)OCO3)N2 (stereo not drawn)
- growth [1]: 59.6%
- growth [2]: 86%
- growth [3]: 102%
- growth [4]: 55.7%
- growth [5]: 107%
- growth [6]: 88.3%
- growth [7]: 89.6%
- growth [8]: 87.4%
- growth [9]: 65%
- growth [10]: 84.1%
- growth [11]: 85.3%
- growth [12]: 71.1%
- growth [13]: 89.6%
- growth [14]: 91.7%
- growth [15]: 95.5%
- growth [16]: 91.1%
- growth [18]: 90.6%
- growth [19]: 80.7%
- growth [20]: 77.6%

SMILES: N#Cc1c(-c2ccc(F)cc2)cc(-c2cccc(Cl)c2)[nH]c1=O
- growth [1]: 78.6%
- growth [2]: 66.9%
- growth [3]: 60.3%
- growth [4]: 54.3%
- growth [5]: 54.3%
- growth [6]: 49.4%
- growth [7]: 52.1%
- growth [8]: 80.4%
- growth [9]: 71.9%
- growth [10]: 88.3%
- growth [11]: 113%
- growth [12]: 42.1%
- growth [13]: 53.4%
- growth [14]: 112%
- growth [15]: 28%
- growth [16]: 79.3%
- growth [17]: 62.8%
- growth [18]: 7.21% (active)
- growth [19]: 46%
- growth [20]: 71.2%
